# The campaign covered roughly 310,000 compounds. About 14,000 (4.5%) showed an effect of 50% or more. The effect is printed as a negative number. This is one part of a sample in which strong results are shown more often than they occur.
# Target: human ether-à-go-go-related gene (hERG) potassium channel (human, UniProt Q12809)
# Assay: primary screen, population patch clamp on CHO cells stably expressing hERG; higher = less effect of the substance
# 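Further: peak tail current of the secondary pulse compared with the same well before compound.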
# Chain of human ether-à-go-go-related gene (hERG) potassium channel (Q12809 whole entry, looked up): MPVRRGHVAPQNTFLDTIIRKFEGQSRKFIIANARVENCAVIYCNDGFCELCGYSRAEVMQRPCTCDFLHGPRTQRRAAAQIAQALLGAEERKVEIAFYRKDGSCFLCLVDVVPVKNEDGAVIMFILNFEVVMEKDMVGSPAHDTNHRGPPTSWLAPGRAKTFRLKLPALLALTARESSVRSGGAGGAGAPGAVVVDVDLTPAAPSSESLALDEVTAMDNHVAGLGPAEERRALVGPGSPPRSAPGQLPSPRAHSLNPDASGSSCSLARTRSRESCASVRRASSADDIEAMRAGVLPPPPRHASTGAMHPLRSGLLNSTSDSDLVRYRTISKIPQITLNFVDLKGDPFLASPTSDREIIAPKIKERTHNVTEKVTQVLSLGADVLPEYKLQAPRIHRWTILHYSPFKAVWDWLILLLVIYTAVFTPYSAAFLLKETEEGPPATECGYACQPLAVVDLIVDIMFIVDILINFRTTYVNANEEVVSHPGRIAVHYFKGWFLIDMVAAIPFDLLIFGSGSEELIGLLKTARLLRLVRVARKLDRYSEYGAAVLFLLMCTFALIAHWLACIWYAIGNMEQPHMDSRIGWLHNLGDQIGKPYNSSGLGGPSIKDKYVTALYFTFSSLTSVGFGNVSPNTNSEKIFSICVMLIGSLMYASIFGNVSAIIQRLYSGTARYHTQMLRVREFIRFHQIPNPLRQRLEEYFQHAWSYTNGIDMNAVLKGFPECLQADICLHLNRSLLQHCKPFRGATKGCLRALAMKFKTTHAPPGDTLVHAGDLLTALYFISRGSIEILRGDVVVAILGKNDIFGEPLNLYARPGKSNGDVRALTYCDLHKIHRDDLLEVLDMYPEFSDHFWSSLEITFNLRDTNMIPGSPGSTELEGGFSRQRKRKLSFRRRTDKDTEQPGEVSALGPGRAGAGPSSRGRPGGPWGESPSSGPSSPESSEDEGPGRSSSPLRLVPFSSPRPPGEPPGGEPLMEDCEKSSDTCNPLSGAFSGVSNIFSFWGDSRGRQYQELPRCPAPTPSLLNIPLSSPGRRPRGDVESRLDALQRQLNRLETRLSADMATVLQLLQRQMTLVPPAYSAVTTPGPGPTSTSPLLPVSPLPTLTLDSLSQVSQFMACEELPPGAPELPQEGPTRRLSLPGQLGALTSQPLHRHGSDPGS
row,SMILES,"hERG current change (%, negative = inhibition) at 10uM [%]"
1,CCN1CCN(c2ccc(S(=O)(=O)N3CCCCC3)cc2NC(=O)c2cccc(F)c2)CC1,-34.6
2,O=C(N/C(=C/C=C/c1ccccc1)C(=O)N1CCCCC1)c1ccc([N+](=O)[O-])cc1,-72.8
3,COc1ccc(CCNC(=O)C(=O)NCC2CCCN2S(=O)(=O)c2cccs2)cc1 (stereo not shown),-32.9
4,COc1ccc(CNCCC(c2ccccc2)c2ccc(OC(C)C)cc2)cc1OC (stereo not shown),-69.7
5,Cn1c(CCN2CCCCC2)nc2cc(NC(=O)COc3ccc(Cl)cc3)ccc21,-84.8
6,CCN(CC)C(=O)c1ccc2c(c1[N+](=O)[O-])C(=O)c1ccccc1C2=O,6.69
7,O=C(O)c1ccc(/C=N/Nc2nc(N3CCCCC3)nc(N3CCCCC3)n2)cc1,18.4
8,CCC(C)Sc1nc2c(c(=O)[nH]c(=O)n2C)n1Cc1ccc(Cl)cc1 (stereo not shown),1.92
9,CCc1ccccc1NC(=O)CCS(=O)(=O)c1ccc(OC)cc1,7.48
10,CCc1nc2ccccc2n1CCc1ccccc1.Cl,-16.6
11,CCCCc1c(O)nc(SCC(=O)NCCc2ccc(OC)c(OC)c2)[nH]c1=O,-0.0252
12,O=C(CN1CCN(Cc2ccccc2)CC1)Nc1cccc(Br)c1,-51.7
13,Cc1cc(CNC(=O)C2CCC(=O)N(CCc3ccc(Cl)cc3)C2)no1 (stereo not shown),-39.7
14,C=CCOC(=O)C1=C(C)NC(SCC(=O)N(CC)CC)=C(C#N)C1c1ccccc1 (stereo not shown),-21.9
15,O=C(Nc1ccc(N2CCCC2)cc1)c1cc2ccccc2o1,20.4
16,O=C(O)Cc1sc(Nc2ccccc2)nc1-c1ccc(Cl)cc1,14.6
17,O=S(=O)(Nc1ccc2c(c1)OCCO2)c1c(F)cccc1F,3.4
18,Cc1cc(C)nc(N(C#N)Cc2ccc(Br)cc2)n1,4.33
19,CN(CC(=O)N1CCN(c2cccc(Cl)c2)CC1)S(=O)(=O)c1cccs1,-32.9
20,CCOC(=O)Cn1cc(C(=O)c2ccccc2F)c2ccccc21,-71
21,CNC(=O)CSc1nnc(-c2ccco2)n1-c1cccc(OC)c1,-0.723
22,CCOC(=O)c1c(NC(=O)C(C)NCc2ccco2)sc2c1CCC(C)C2.O=C(O)C(=O)O (stereo not shown),-4.23
23,Fc1cccc(CNc2ncnc3ccc(-c4ccc5c(c4)OCO5)cc23)c1,-31

row,SMILES,"hERG current change (%, negative = inhibition) at 10uM [%]"
1,Cc1nn2c(NCCN(C)C)c3c(nc2c1-c1ccccc1)CCCC3,-41.4
2,CCC(=O)NC(c1cccs1)c1cc(Cl)c2cccnc2c1O (stereo not shown),-2.87
3,O=C(Oc1ccccc1)n1c(=S)oc2ccccc21,12.2
4,CCOC(=O)c1[nH]c2ccc(OC)cc2c1NC(=O)c1nonc1C,6.27
5,Cc1ccn2c(C(=O)CSc3ccc(Cl)cc3)c(C)nc2c1,7.28
6,O=S(=O)(Nc1ccc(N2CCOCC2)cc1)c1cc(Cl)ccc1Cl,4.1
7,CC1(C(=O)NCC2CCCO2)Oc2cccnc2NC1=O (stereo not shown),5.86
8,COc1ccccc1CNS(=O)(=O)c1cc(C)ccc1OC,9.32
9,COCCn1c(=S)[nH]c2cc(C(=O)NCCCN3CCOCC3)ccc2c1=O,8.93
10,COc1ccccc1NC(=O)c1cnc2c(-c3ccccc3)c(C)nn2c1C,3.15
11,CNC(=O)NNC(=O)c1csc(Cc2c(Cl)sc3ccc(Cl)cc23)n1,-52.1
12,COc1ccc(C(CNS(=O)(=O)c2ccc(F)cc2)N2CCN(C)CC2)cc1 (stereo not shown),-32.5
13,CC(C)(C)OC(=O)N[C@H](Cc1ccccc1)C(=O)N1CCC(C(=O)O)CC1,9.08
14,Cc1cc(C)nc(SCCC(=O)Nc2ccc(F)cc2)n1,7.84
15,O=C(c1cccc(Cl)c1)C1CCCN(C(=O)c2ccc3c(c2)OCO3)C1 (stereo not shown),-34.1
16,COc1cccc(NC(=O)CN(C)C(=O)/C=C/c2cn(Cc3ccccc3)nc2-c2cccnc2)c1,-59.4
17,CCN(CC)S(=O)(=O)c1cccc(NC(=S)NC(=O)/C=C/c2ccc(S(=O)(=O)N3CCOCC3)cc2)c1,-6.82
18,O=C(CSc1nnc(Cc2cccs2)n1-c1ccccc1)NC1CCCCC1,-62.5
19,COc1ccc2cc(CCNC(=O)c3ccco3)c(=O)[nH]c2c1,-2.81
20,S=C(N/N=C/c1ccc2ncccc2c1)Nc1ccccc1,63.6
21,c1ccc(OCCn2cnc3ccccc32)cc1,-9.08
22,CCCNC(=S)NC1CC2CCCC(C1)N2Cc1ccc(F)cc1 (stereo not shown),-60.6
23,CCn1nnnc1SCC(=O)N1c2ccccc2CCc2ccccc21,2.92

# — paper PMC4336329 (PLoS ONE, 2015)
